High-throughput results deposited in PubChem BioAssay by National Center for Advancing Translational Sciences (NCATS).
HT1080 IDH1KD tx: qHTS for induction of synthetic lethality in tumor cells producing 2HG: qHTS for the HT-1080-IDH1KD cell line. HT-1080 IDH1 knockdown viability, ATP luminescence, 48 h. Potency, µM (highest dose often 46.1 µM), hits mostly cytotoxic. 2% of 360,000 active. AID 686971, 2013
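Assay cells: HT-1080 with IDH1 knockdown, 750 per well, RPMI/5% FBS. Exposure: 48 h at 37 °C following 2 h pre-incubation. Read: CellTiter-Glo luminescence; fitted concentration-response, curve class assigned.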
IL-1B inflam inh: qHTS for Inhibitors of Inflammasome Signaling: IL-1-beta AlphaLISA Primary Screen; THP-1 LPS/ATP IL-1B secretion, AlphaLISA, 16 h; active compounds read low; activity change, % at 57.5 µM; 4.7% of 360,000 active; in the data active means activity change below about -50%; inconclusive means mostly about -30% to -49%
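Secreted IL-1B measured by AlphaLISA bead assay after 16 h compound exposure of THP-1 cells; compounds (final up to 57.5 uM) added 1 h before LPS (250 ng/mL) and ATP (1.25 mM) stimulation; lower signal means less secretion.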
HT1080NT lethal: qHTS for induction of synthetic lethality in tumor cells producing 2HG: qHTS for the HT-1080-NT fibrosarcoma cell line. HT-1080-NT fibrosarcoma viability, CellTiter-Glo ATP luminescence, 48 h. Potency, µM (series often up to 46.1 µM), actives largely listed as cytotoxic. 1.6% of 360,000 active;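 further: NT is the 2HG producing partner of a matched IDH1 knockdown line; nearly all actives have a fitted effect of over 55% in size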
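HT-1080-NT fibrosarcoma cells (2HG-overproducing), 750 cells/well in RPMI with 5% FBS, dosed after 2 h and incubated 48 h at 37C. CellTiter-Glo luminescence normalized to DMSO and no-cell wells; concentration-response curves fitted and classed.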
KB-V1 cytotox: qHTS assay for MDR1-selective chemotherapeutics: Primary screen using the drug-selected MDR subline cells KB-V1; KB-V1 MDR cells viability, CellTiter-Glo, 72 h; Potency, µM (series often up to 46.1 µM), hits mostly cytotoxic; 3.4% of 400,000 active; further: nearly all actives have a fitted effect of over 60% in size
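KB-V1 cells (P-gp-expressing MDR subline of KB-3-1) in phenol-red-free DMEM with 10% FBS were exposed to library compounds over a concentration series for 72 h at 37 degrees C. Viability read by CellTiter-Glo luminescence; concentration-effect curves fitted after normalization.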
KB-3-1 tox: qHTS assay for MDR1-selective chemotherapeutics: Primary screen using the parental adenocarcinoma cell KB-3-1; KB-3-1 viability, CellTiter-Glo ATP luminescence, 72 h; Potency, µM (series often up to 46.1 µM), most hits filed as cytotoxic; 1.4% of 400,000 active; AID 1347075, 2019; further: nearly all actives have a fitted effect of over 60% in size
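Cells are dispensed, compounds pinned in, plates held at 37 °C for 72 h, then CellTiter-Glo is added and luminescence read after 10 minutes. Cell line: parental KB-3-1 in phenol-red-free DMEM, 10% FBS.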
A number is an active result; ! = not active in a repeat. Hits are enriched below; roughly 8.8% of the tested compounds scored in any of these assays. Unless noted, the call rests on the fitted dose curve; in most records, active means well fitted curve in the direction sought with a large enough effect; inconclusive means small, poorly fitted or top-dose-only effect, or another doubt; inactive means no such curve, though single readings can be large; an effect the other way counts as inactive or inconclusive.

Screening CCOC(=O)c1c(C)[nH]c(C)c1C(=O)COC(=O)c1ccc(Cl)nc1 returned HT1080 IDH1KD tx inactive, IL-1B inflam inh inactive, HT1080NT lethal inactive, KB-V1 cytotox inactive and KB-3-1 tox inactive.
For CCOC(=O)c1c(NC(=O)c2ccc(Cl)cc2)csc1C the results were HT1080 IDH1KD tx inactive, IL-1B inflam inh inactive, HT1080NT lethal inactive, KB-V1 cytotox 9.2µM and KB-3-1 tox inactive.
`Cc1c(C(=O)N2CCOCC2)sc(NC(=O)CCl)c1C#N` gave HT1080 IDH1KD tx 12µM, IL-1B inflam inh inactive, HT1080NT lethal 13µM, KB-V1 cytotox inactive and KB-3-1 tox inconclusive.
For CC(C)C(=O)NC(C)C(c1cccs1)N1CCN(c2ccccc2)CC1 (stereo not given) the results were HT1080 IDH1KD tx inactive, IL-1B inflam inh inactive, HT1080NT lethal inactive, KB-V1 cytotox 13µM and KB-3-1 tox inactive.
Screening CCN(C1CCS(=O)(=O)C1)S(=O)(=O)c1ccc2ccccc2c1 (stereo not given) returned HT1080 IDH1KD tx inactive, IL-1B inflam inh inactive, HT1080NT lethal inactive, KB-V1 cytotox inactive and KB-3-1 tox inactive.
Screening NC(=O)N/N=C/c1cn(-c2ccccc2)nc1-c1cccs1 returned HT1080 IDH1KD tx 10µM, IL-1B inflam inh inconclusive, HT1080NT lethal 23µM, KB-V1 cytotox inconclusive and KB-3-1 tox inactive.
Screening O=C(c1cc(=O)[nH]c2ccccc12)N1CC=C(c2ccccc2)CC1 returned HT1080 IDH1KD tx inactive, IL-1B inflam inh inactive, HT1080NT lethal inactive, KB-V1 cytotox inactive and KB-3-1 tox inactive.
`CC(=O)NNC(=O)c1[nH]c2ccc(Br)cc2c1-c1ccccc1` gave HT1080 IDH1KD tx inconclusive, IL-1B inflam inh inactive, HT1080NT lethal inconclusive, KB-V1 cytotox inactive and KB-3-1 tox inactive.
`COc1ccc(OC)c2c(/C=C/c3ccc(N(C)C)cc3)ccnc12` gave KB-V1 cytotox inactive and KB-3-1 tox inactive.
C[C@@H]1O[C@H](C2CCCC2)Cc2[nH]c(=S)[nH]c(=O)c21 was read as HT1080 IDH1KD tx inactive, IL-1B inflam inh inactive, HT1080NT lethal inactive, KB-V1 cytotox inconclusive and KB-3-1 tox 16.4µM.
For O=C1NC[C@H](CCCCN2CCN(Cc3ccccc3)C(=O)C2=O)N(Cc2ccccc2)C1=O the results were HT1080 IDH1KD tx inactive, IL-1B inflam inh inactive, HT1080NT lethal inactive, KB-V1 cytotox inactive and KB-3-1 tox inactive.
For Cc1nn(CC(=O)NC(=O)c2ccccc2)c(C)c1[N+](=O)[O-] the results were HT1080 IDH1KD tx inactive, IL-1B inflam inh inactive, HT1080NT lethal inactive, KB-V1 cytotox inactive and KB-3-1 tox inactive.
Screening CCOc1ccc(NC(=O)CN(C)C(=O)C2CCN(C(=O)c3ccc(Cl)cc3)CC2)cc1OCC returned HT1080 IDH1KD tx inactive, IL-1B inflam inh -51, HT1080NT lethal inactive, KB-V1 cytotox inactive and KB-3-1 tox inactive.
For CC(=O)c1cccc(NC(=O)CSCc2ccc(Br)cc2)c1 the results were HT1080 IDH1KD tx inactive, IL-1B inflam inh inactive, HT1080NT lethal inactive, KB-V1 cytotox 18µM and KB-3-1 tox inactive.
COc1ccc(OC)c(NC(=O)C2CCCN(S(C)(=O)=O)C2)c1 (stereo not given) was read as HT1080 IDH1KD tx inactive, IL-1B inflam inh inactive, HT1080NT lethal inactive, KB-V1 cytotox inactive and KB-3-1 tox inactive.
For CNC(=O)c1nnsc1S(=O)(=O)c1ccc(Cl)cc1 the results were HT1080 IDH1KD tx 2.9µM, IL-1B inflam inh -98, HT1080NT lethal inconclusive, KB-V1 cytotox inactive and KB-3-1 tox inconclusive.
O=S(=O)(Nc1ncccn1)c1ccc(Cl)cc1 was read as HT1080 IDH1KD tx inactive, IL-1B inflam inh inactive, HT1080NT lethal inactive, KB-V1 cytotox inactive and KB-3-1 tox inactive.
Screening COc1ccc(-c2nc(C)c(CCNS(=O)(=O)c3ccc(F)cc3)s2)cc1OC returned KB-V1 cytotox 9.2µM and KB-3-1 tox inconclusive.
For O=C(NCC(=O)N1CCN(C(c2ccccc2)c2ccccc2)CC1)c1ccc(Br)o1 the results were HT1080 IDH1KD tx inactive, IL-1B inflam inh -73, HT1080NT lethal inactive, KB-V1 cytotox inconclusive and KB-3-1 tox inconclusive.
COc1ccccc1N1CCN(C(=O)C2c3ccccc3Oc3ccccc32)CC1 was read as HT1080 IDH1KD tx 1.84µM, IL-1B inflam inh inactive, HT1080NT lethal 4.11µM, KB-V1 cytotox 2.59µM and KB-3-1 tox 1.84µM.
`O=C(/C(=C(\[O-])c1ccccc1)[n+]1ccc2ccccc2c1)c1ccc([N+](=O)[O-])cc1` gave HT1080 IDH1KD tx inactive, IL-1B inflam inh inactive, HT1080NT lethal inactive, KB-V1 cytotox inactive and KB-3-1 tox inactive.
`COc1ccc(C2C(C#N)=C(N)Oc3cc(N)ccc32)cc1` (stereo not given) gave HT1080 IDH1KD tx inactive, IL-1B inflam inh inactive, HT1080NT lethal inactive, KB-V1 cytotox inactive and KB-3-1 tox inactive.
`CS(=O)(=O)c1ccccc1-c1nnc(NC(=O)C2=COCCO2)o1` gave HT1080 IDH1KD tx inactive, IL-1B inflam inh inactive, HT1080NT lethal inactive, KB-V1 cytotox inactive and KB-3-1 tox inactive.
`COc1ccc(CSc2ccc(S(=O)(=O)N3CCCC3)cn2)cc1F` gave HT1080 IDH1KD tx inactive, IL-1B inflam inh inactive, HT1080NT lethal inactive, KB-V1 cytotox inconclusive and KB-3-1 tox inactive.
`COc1cc(C(=O)Nc2ccc(C)cc2)c2ccccc2n1` gave HT1080 IDH1KD tx 0.52µM, IL-1B inflam inh inactive, HT1080NT lethal inconclusive, KB-V1 cytotox inconclusive and KB-3-1 tox 0.82µM.
`Cc1ccc(S(=O)(=O)Oc2cccc(/C=N/n3cnnc3)c2)cc1` gave HT1080 IDH1KD tx inactive, IL-1B inflam inh inactive, HT1080NT lethal inactive, KB-V1 cytotox 18µM and KB-3-1 tox inconclusive.
Screening CCN(CC)c1ccc(/C=C2\C(=O)c3ccc(C(=O)O)cc3C2=O)cc1 returned HT1080 IDH1KD tx inactive, IL-1B inflam inh inactive, HT1080NT lethal inactive, KB-V1 cytotox inactive and KB-3-1 tox inactive.
`COc1ccc(NC(=O)CCn2cccn2)cc1OC` gave KB-V1 cytotox inactive and KB-3-1 tox inactive.
`Cn1c(Sc2ccc(Cl)cc2)c(C=O)c2ccccc21` gave HT1080 IDH1KD tx inconclusive, IL-1B inflam inh -81.0, HT1080NT lethal inconclusive, KB-V1 cytotox inconclusive and KB-3-1 tox inconclusive.
For COc1ccc(CN2CCN(S(=O)(=O)c3ccccc3)CC2)c(OC)c1 the results were HT1080 IDH1KD tx inactive, IL-1B inflam inh inactive, HT1080NT lethal inactive, KB-V1 cytotox 18µM! and KB-3-1 tox inactive.
